Our source for the PBM binding z-score values is the supplement of paper PMC6555819.

The test system of the experiment is THRa homodimer (NR concentration 90 nM). Nature of the experiment: PBM binding z-score (relative to random genomic background probes); higher = stronger binding; sequences stand for … in GC…GCGATTGACAGCGTAGAATGAAGG
The gist of the method: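 Antibodies against each partner of ligand-free nuclear receptor dimers (one per run) detected binding on custom Agilent 4×180K protein-binding microarrays after 1 h incubation. The double-stranded probes had 34-nt variable regions carrying direct-repeat seeds, single-nucleotide variants, half-site ablations and random human genomic background sequences. Binding z-scores, from regression-normalized fluorescence, use the random background probes as reference.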
Take AGTCAAAGTTCACTAGGTAACGTTAGATTCAGCT: the PBM binding z-score stood at 0.157.

The sequence ACTAGCAGGCCTAGGGTCACTCAAGATTAGTCCG had a PBM binding z-score of 2.26.

Regarding TCTGCTAGGTCAACGATGGTCAGCTCATCTGCTA, the PBM binding z-score stood at 0.671.

For ATCTCTAGGTAACCAAGTTTAGTGAATGCCGAAC, the PBM binding z-score worked out at 0.672.

For CCTACTGGGCAATCAGGTCATTGATATCAACGTT, the PBM binding z-score was 2.55.

In turn, CGAACTAGGTCATTGACAGGTCAGTGAATAGTAA showed a PBM binding z-score of 0.924.

As for TCTTGTAGATCAATCAGGTTAAGAAAGCCTGAGT, the PBM binding z-score worked out at 0.308.

Sequence CGAACTAGGCCATCCAGGACAGTGAATACATTGA showed a PBM binding z-score of 0.93.

On to CATACAGGGTCAGCTAGGCCAGAGTGGGGACGGC, for which the PBM binding z-score amounted to 1.52.

In turn, CCTAGTTGATCAGGAGGTCACACACCGGATATGA registered a PBM binding z-score of 2.51.

Consider AGAACGAGGGCAATGAGATGATAGCACGGGTGGC, for which the PBM binding z-score is 0.199.

As for AGAATGAGGTTATTCAGATCAGGGAATTGCGGTC, the PBM binding z-score was 0.965.

As for ATCTCTAGGTAAAGTTCCGTGAAAGATCGATAGA, the PBM binding z-score was found to be 0.224.

Sequence CTCGAAAGGTCGTGCTCAGGTGAGCATACCAAAC came in with a PBM binding z-score of 1.23.

As to CGTACTAGGTCATCCAGGACAGTGAATACATTGA, the PBM binding z-score was determined as 2.4.

The sequence CAGCCTAGGTCAGGGCCAGGATAGGAGGAACGTT registered a PBM binding z-score of 0.538.

For GATACAGGGTCAGCTAGAGGCCTGAGTATGGAAA, the PBM binding z-score was determined as 0.0158.

CCGATTAGGTTATGGGGCATTCAGGCAACGGTGA registered a PBM binding z-score of 0.572.

In the case of ATCACTAGGTAACAAGTTCAGTGAAAGAGAGGAC, the PBM binding z-score worked out at 0.852.

ATCTCTAGCTAAAGTTCAGTGAAAGATCGATAGA showed a PBM binding z-score of -0.124.

For AGAATGTGGTTACCAAAGATCAGGGAAACGCTTG, the PBM binding z-score is -0.409.

The sequence GCTAGCAGGCCATTTGGATCACTCAATGACGGGC came in with a PBM binding z-score of -0.938.

In turn, ATCGAAAGGTCGAGGTGAGTATTGAGAAAGGGAA yielded a PBM binding z-score of 0.768.

Regarding GCGACTGGGGCATCAGCAGGTTACAATAACTTAA, the PBM binding z-score is 0.0253.

The sequence ATCGAAAGGTCGTGCGGTGAGTATACAGAAAGGC gave a PBM binding z-score of -0.0433.

Regarding ATATGTAGATTAGCTGGGGTCATTCAGACTAGGC, the PBM binding z-score was determined as 3.01.

ACTGTTAGTTGAGACGAGGGCAACCGATAGGTTG gave a PBM binding z-score of 0.349.

With TAGCCTAGGTCATGCGGGCTAGTATAGTGTCGGC, the PBM binding z-score turned out to be 0.88.

Sequence ATCACTAGGTAAAGTTCAGTGAAAGATCGATAGA registered a PBM binding z-score of 0.158.

In turn, TCATATAGGTAAAAGGTGTAAGTCGGTGTGGTAA returned a PBM binding z-score of -0.167.

Regarding CCGAATGGGGCAAGGTTACCATAACGCACAGCCA, the PBM binding z-score amounted to 0.404.

Consider ATCTCTAGGTAACAAGTTCACTGAAAGAGAGGAC, for which the PBM binding z-score stood at 1.03.

Sequence GCGACTCGGGCAAAGCAGGTTACCATAAGGTTGG registered a PBM binding z-score of -0.264.

ATCGAAAGGTCGAGATGAGTATAGAGAAAGGGAA displayed a PBM binding z-score of -0.434.

ATATGTAGGTTAAGGGTCATTCGGGTTGGTTCGC had a PBM binding z-score of 1.95.

The sequence AGAATGAGGTTATACGTAGATCAGGTAAGAAAGT yielded a PBM binding z-score of 1.01.

GCTTACGGGTCAAGGGTTATAGCATGAATAGAAT showed a PBM binding z-score of 0.219.

On to AATCCAGGGTCACTAGGCCAGAGTAGGTACGAAT, for which the PBM binding z-score came to 1.29.

In the case of ATCTCTAGGTCAAGTTCAGTGAAAGATCGATAGA, the PBM binding z-score was found to be 2.16.

On to GCTTGTAGATCAAGGTCAAGAAAGACTAAGCTAA, for which the PBM binding z-score worked out at 1.74.
